± gives the standard deviation.
System: RAW-Dual (murine macrophage reporter line)
Assay: NF-kB reporter (SEAP) activity fold change vs agonist alone; higher = enhanced NF-kB activity
Conditions: modulator concentration 10 µM; agonist: CpG ODN 1826 0.5 ug/mL
How it was run: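 Overnight stimulation with a PRR agonist followed pre-incubation for 1 hour at 37 °C with compound at 10 μM final. This was done in RAW-Dual murine macrophage reporter cells seeded at 50 000 per well in 384-well plates. NF-κB (SEAP, QUANTI-Blue absorbance at 620 nm) and IRF (Lucia luciferase, QUANTI-Luc luminescence) were read from the supernatant. Each reporter's fold change relative to the mean agonist-only control on the same plate was averaged over replicate plates.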

| SMILES | NF-kB reporter |
| --- | --- |
| COc1ccc(-n2cnc3cc(NC(C)=O)ccc32)cc1 | 0.978 ± 0.18 |
| COC1CC2CCC(C1)N2S(=O)(=O)c1ccc(Br)cc1 (stereo unspecified) | 0.93 ± 0.089 |
| CN(C)C(=O)c1cc2cnc(Nc3ccc(N4CCNCC4)cn3)nc2n1C1CCCC1 | 0.832 ± 0.036 |
| CCCOc1ccc(-c2ccc(-c3nc(Cc4ccc(OC)c(OC)c4)no3)cc2)cc1 | 0.763 ± 0.062 |
| CCOC(=O)C1=C(C)NC(=O)N(C(C)=O)C1c1ccc(Br)cc1 (stereo unspecified) | 0.554 ± 0.032 |
| O=C(Nc1ccccn1)c1ccc(OCC2CCCO2)nc1 (stereo unspecified) | 1.12 ± 0.064 |
| O=c1[nH]nc(Br)c(=O)[nH]1 | 1.04 ± 0.082 |
| O=C(O)CCCN1CCC(O[C@@H](c2ccc(Cl)cc2)c2ccccn2)CC1.O=S(=O)(O)c1ccccc1 | 1.37 ± 0.19 |
| COc1cc2c(cc1Cc1cccc(Cl)c1F)c(=O)c(C(=O)O)cn2[C@H](CO)C(C)C | 0.941 ± 0.14 |
| CC1CC(=O)C2=C(C1)OC(N)=C(C#N)C2c1cccc2ccccc12 (stereo unspecified) | 1.04 ± 0.059 |
| COc1ccc(Br)c(C(=O)N2CCOCC2CO)c1 (stereo unspecified) | 0.922 ± 0.049 |
| COC(=O)c1ccc(N2C(=O)c3ccc(Oc4cccc([N+](=O)[O-])c4)cc3C2=O)cc1 | 0.969 ± 0.085 |
| CC(C)NCC(O)COc1ccccc1C(C)(C)C.Cl (stereo unspecified) | 0.857 ± 0.063 |
| COc1ccc([C@H]2CNC(=O)C2)cc1OC1CCCC1 | 2.61 ± 0.4 |
| Cc1c(C)c2c(c(C)c1O)CCC(C)(CCCC(C)CCCC(C)CCCC(C)C)O2 (stereo unspecified) | 1.02 ± 0.085 |
| Oc1ccc(O)cc1 | 1.33 ± 0.2 |
| Cc1c(C)n2c3c(=O)n(Cc4ccccc4F)c(=O)n(C)c3nc2n1CCCN1CCOCC1 | 0.843 ± 0.062 |
| CCOc1ccc(CN(CCc2ccc3c(c2)OCO3)Cc2cccc3ccccc23)cc1 | 0.73 ± 0.071 |
| Cc1ccc(O)c([C@H](CCN(C(C)C)C(C)C)c2ccccc2)c1.O=C(O)[C@H](O)[C@@H](O)C(=O)O | 0.67 ± 0.061 |
| CCOC(=O)N(CC(=O)OC)CP(=O)(O)C(Cc1ccccc1)C(=O)O (stereo unspecified) | 0.988 ± 0.058 |
| COC(=O)CNC(c1ccccc1)c1cc(Br)ccc1NC(=O)c1ccccc1Br (stereo unspecified) | 0.826 ± 0.07 |

Same assay, conditions: modulator concentration 10 µM; agonist: LPS 0.1 ug/mL

| SMILES | NF-kB reporter |
| --- | --- |
| CN(C)CCNC(=O)C(=O)NC(c1ccccc1)c1ccccc1 | 1.01 ± 0.089 |
| Cc1ccsc1C(=CCCN1CCC[C@@H](C(=O)O)C1)c1sccc1C | 1.06 ± 0.053 |
| O=C1c2ccccc2C(=O)C1c1ccncc1 | 1.03 ± 0.059 |
| Oc1c2c(nc3cc(-c4ccc(Cl)cc4)nn13)CCS2 | 0.945 ± 0.12 |
| CC(C(=O)N1CCN(S(=O)(=O)C2CC2)CC1)n1nc2c(cc1=O)CCC2 (stereo unspecified) | 1.06 ± 0.095 |
| COc1ccc2c(C)nc(Nc3nc(C)cc(-c4ccccc4)n3)nc2c1 | 0.879 ± 0.065 |
| COC(CNC(=O)c1cccc(Br)c1)c1ccccc1C (stereo unspecified) | 0.999 ± 0.097 |
| COc1ccc(OC)c(C2CC(c3ccc(Cl)cc3)=NN2S(C)(=O)=O)c1 (stereo unspecified) | 0.897 ± 0.09 |
| Cc1nc[nH]c1CN1CCc2c(c3ccccc3n2C)C1=O.Cl | 1.08 ± 0.12 |
| CC(=NNC(=O)CSc1nc2ccccc2n1Cc1ccccc1)c1ccc(Cl)cc1 | 0.923 ± 0.089 |
| CN1CCN(C2=C(Cl)C(=O)N(c3cccc(Cl)c3)C2=O)CC1 | 0.914 ± 0.099 |
| CC(=O)C1CCC2C3CC=C4CC(O)CCC4(C)C3CCC12C (stereo unspecified) | 1.1 ± 0.12 |
| CC(C)CNC(=O)C(=O)Nc1ccc(C(C)C)cc1 | 0.931 ± 0.11 |
| COc1ccc(CCNCC(O)COc2cccc(C)c2)cc1OC.Cl (stereo unspecified) | 1.15 ± 0.057 |
| CCOc1ccc(C=c2sc3nc4ccccc4n3c2=O)cc1Cl | 1.02 ± 0.095 |
| O=C(CCCN1CCC(O)(c2ccc(Br)cc2)CC1)c1ccc(F)cc1 [Prestw-509] | 1.12 ± 0.14 |
| CC(=O)Nc1ccc(S(=O)(=O)N2CCC(Oc3nc(C)cc(C)n3)C2)cc1 (stereo unspecified) | 1.03 ± 0.078 |
| Cc1cc(C)n(CC2CCN(Cc3ccc(Br)cc3)CC2)n1 | 0.745 ± 0.063 |
| C#CCCCCCCCCCCCC(=O)CC(O)COC(C)=O (stereo unspecified) | 0.338 ± 0.034 |
| COc1ccc(-n2cnc3cc(NC(C)=O)ccc32)cc1 | 0.973 ± 0.089 |

| SMILES | NF-kB reporter |
| --- | --- |
| COC1CC2CCC(C1)N2S(=O)(=O)c1ccc(Br)cc1 (stereo unspecified) | 1.05 ± 0.1 |
| CN(C)C(=O)c1cc2cnc(Nc3ccc(N4CCNCC4)cn3)nc2n1C1CCCC1 | 0.887 ± 0.11 |
| CCCOc1ccc(-c2ccc(-c3nc(Cc4ccc(OC)c(OC)c4)no3)cc2)cc1 | 0.972 ± 0.046 |
| CCOC(=O)C1=C(C)NC(=O)N(C(C)=O)C1c1ccc(Br)cc1 (stereo unspecified) | 0.898 ± 0.1 |
| O=C(Nc1ccccn1)c1ccc(OCC2CCCO2)nc1 (stereo unspecified) | 1.02 ± 0.077 |
| O=c1[nH]nc(Br)c(=O)[nH]1 | 1.1 ± 0.09 |
| O=C(O)CCCN1CCC(O[C@@H](c2ccc(Cl)cc2)c2ccccn2)CC1.O=S(=O)(O)c1ccccc1 | 1.24 ± 0.3 |
| COc1cc2c(cc1Cc1cccc(Cl)c1F)c(=O)c(C(=O)O)cn2[C@H](CO)C(C)C | 1.04 ± 0.27 |
| CC1CC(=O)C2=C(C1)OC(N)=C(C#N)C2c1cccc2ccccc12 (stereo unspecified) | 1.06 ± 0.065 |
| COc1ccc(Br)c(C(=O)N2CCOCC2CO)c1 (stereo unspecified) | 0.963 ± 0.095 |
| COC(=O)c1ccc(N2C(=O)c3ccc(Oc4cccc([N+](=O)[O-])c4)cc3C2=O)cc1 | 0.923 ± 0.079 |
| CC(C)NCC(O)COc1ccccc1C(C)(C)C.Cl (stereo unspecified) | 1.02 ± 0.098 |
| COc1ccc([C@H]2CNC(=O)C2)cc1OC1CCCC1 | 2.21 ± 0.38 |
| Cc1c(C)c2c(c(C)c1O)CCC(C)(CCCC(C)CCCC(C)CCCC(C)C)O2 (stereo unspecified) | 0.997 ± 0.052 |
| Oc1ccc(O)cc1 | 0.586 ± 0.41 |
| Cc1c(C)n2c3c(=O)n(Cc4ccccc4F)c(=O)n(C)c3nc2n1CCCN1CCOCC1 | 1.1 ± 0.087 |
| CCOc1ccc(CN(CCc2ccc3c(c2)OCO3)Cc2cccc3ccccc23)cc1 | 0.888 ± 0.074 |
| Cc1ccc(O)c([C@H](CCN(C(C)C)C(C)C)c2ccccc2)c1.O=C(O)[C@H](O)[C@@H](O)C(=O)O | 0.881 ± 0.081 |
| CCOC(=O)N(CC(=O)OC)CP(=O)(O)C(Cc1ccccc1)C(=O)O (stereo unspecified) | 1.02 ± 0.07 |
| COC(=O)CNC(c1ccccc1)c1cc(Br)ccc1NC(=O)c1ccccc1Br (stereo unspecified) | 0.777 ± 0.041 |

— the supplement of paper PMC10646978
